# Source: PubChem BioAssay
# Records with an inconclusive call do not appear. For some of these results: Results with a measured potency or affinity are listed apart. Activity calls are given as the source filed them. Unless noted, no rule for the calls is given here.
# Legend:
# [1] = molecular target: ATP-dependent translocase ABCB1 (Homo sapiens) (UniProt P08183); assay: P-glycoprotein substrate transport blockade – cell-based (AID 377; in the data active = fluorescence slope change above about 50%); conditions: MDR1-expressing cells, fluorescent substrate accumulation slope; stronger effect = higher value; concentration not given here
# [2] = antimalarial activity against Dd2 strain (AID 2302;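 active = growth inhibition above 50% at the single 2 µM test dose, taken to imply half-maximal potency below 2 µM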;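 also: 0% = DMSO untreated growth and 100% = chloroquine plus artemisinin killed control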); conditions: P. falciparum Dd2 in RBCs, LDH growth readout, 72 h; at 2 µM; stronger effect = higher value
# [3] = human hepatoma cell viability loss – ATP luminescence, cytotoxicity control for P. falciparum antimalarial project, primary screen (AID 2303;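 active = inhibition above 50%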;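 also: 0% = DMSO wells and 100% = digitonin-killed cells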); conditions: HepG2 viability, 24-48 h, at 10 µM, stronger effect = higher value
# [4] = molecular target: L-lactate dehydrogenase (Plasmodium falciparum (isolate CDC / Honduras)) (UniProt Q27743); assay: PfLDH activity inhibition – cell lysate, 3D7 strain, counter-screen for P. falciparum growth inhibition project (AID 2304);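 also: 0% = vehicle and 100% = reference inhibitor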; conditions: P. falciparum 3D7 crude extract, LDH APAD/NBT absorbance; at 2 µM; stronger effect = higher value
# [5] = inhibition of 3D7 malaria parasite growth – strain 3D7 (AID 2306);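 also: 0% = DMSO wells and 100% = chloroquine plus artemisinin control wells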; conditions: P. falciparum 3D7 erythrocytic growth, LDH absorbance, 72 h; at 2 µM; stronger effect = higher value
# [6] = molecular target: NAD(+) hydrolase SARM1 (Homo sapiens) (UniProt Q6SZW1); assay: blocking NAD cleavage by SARM1 SAM-TIR – cell lysate, NAD-Glo luminescence (AID 1508614;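 active = compound whose remaining NAD level is above about 45 nM, limit read from the data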;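 also: higher remaining NAD means stronger inhibition of SARM1 NADase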); conditions: SAM-TIR HEK293T lysate NADase, at 1 µM, stronger effect = higher value
# [7] = molecular target: Mitogen-activated protein kinase 7 (Homo sapiens) (UniProt Q13164); assay: Gal4-ERK5 driven luciferase induction – cell-based, HTS, primary screen (AID 1508626;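 active = luciferase signal above three times the same-plate solvent-only control wells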;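 also: luciferase driven by Gal4-ERK5 fusion binding five Gal4 sites before minimal TATA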); conditions: HeLa Gal4-ERK5 transactivation, 18 h, at 5 µM, stronger effect = higher value
# [8] = glutamate excitotoxicity neuroprotectants – cell-based, TUNEL DNA degradation staining, MNGlu (AID 1594); conditions: motor neurons, glutamate-induced death, at 1 µM, stronger effect = higher value
# [9] = rescue of PC12 cells from polyQ htt toxicity – LDH release (AID 1610); conditions: PC12 mutant huntingtin toxicity, final LDH at 4 uM, stronger effect = lower value
# [10] = blockers of MitoPT in mitochondria (AID 1580); conditions: isolated mitochondria, permeability transition inhibition
# [11] = blockers of polyQ-driven CASP3 activation – cell-based (AID 1583); conditions: polyglutamine-induced caspase-3 activation, cell assay; stronger effect = higher value;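 tested at 10 µM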
# [12] = yeast 75Q aggregation reduction – 75Q-TubU reporter (AID 1593); conditions: Yeast 75Q polyglutamine aggregation reporter
# [13] = restoration of touch response, mutant HTT neurons – whole organism, C. elegans mechanosensory neurons, N-terminal huntingtin (AID 1599); conditions: C. elegans polyQ-huntingtin mechanosensory neurons, stronger effect = higher value
# [14] = blockers of cytochrome c efflux from mitochondria – biochemical, purified mitochondria (AID 1603); conditions: stronger effect = lower value;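 also: mouse liver mitochondria challenged with calcium chloride; signal normalized to the plate average as 100%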
# [15] = polyglutamine aggregate formation blockers (AID 1604); conditions: polyglutamine-induced protein aggregation inhibition assay; stronger effect = higher value; tested at 2.5 µM
# [16] = glutamate transport activators, MN-1 cells, MN-1 cell line (AID 1612); conditions: MN-1 motor neuron cells, stronger effect = higher value;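 also: tested at 1 µM final; 0% = mean of DMSO vehicle wells on each plate; positive means more glutamate uptake than control and negative means less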
# [17] = 75Q-TubH aggregate inhibition, S. cerevisiae, yeast (AID 1616); conditions: S. cerevisiae 75Q-TubH polyglutamine aggregation suppression; stronger effect = higher value
# Chain of NAD(+) hydrolase SARM1 (Homo sapiens) (Q6SZW1 whole entry, looked up, the tested form may be a part): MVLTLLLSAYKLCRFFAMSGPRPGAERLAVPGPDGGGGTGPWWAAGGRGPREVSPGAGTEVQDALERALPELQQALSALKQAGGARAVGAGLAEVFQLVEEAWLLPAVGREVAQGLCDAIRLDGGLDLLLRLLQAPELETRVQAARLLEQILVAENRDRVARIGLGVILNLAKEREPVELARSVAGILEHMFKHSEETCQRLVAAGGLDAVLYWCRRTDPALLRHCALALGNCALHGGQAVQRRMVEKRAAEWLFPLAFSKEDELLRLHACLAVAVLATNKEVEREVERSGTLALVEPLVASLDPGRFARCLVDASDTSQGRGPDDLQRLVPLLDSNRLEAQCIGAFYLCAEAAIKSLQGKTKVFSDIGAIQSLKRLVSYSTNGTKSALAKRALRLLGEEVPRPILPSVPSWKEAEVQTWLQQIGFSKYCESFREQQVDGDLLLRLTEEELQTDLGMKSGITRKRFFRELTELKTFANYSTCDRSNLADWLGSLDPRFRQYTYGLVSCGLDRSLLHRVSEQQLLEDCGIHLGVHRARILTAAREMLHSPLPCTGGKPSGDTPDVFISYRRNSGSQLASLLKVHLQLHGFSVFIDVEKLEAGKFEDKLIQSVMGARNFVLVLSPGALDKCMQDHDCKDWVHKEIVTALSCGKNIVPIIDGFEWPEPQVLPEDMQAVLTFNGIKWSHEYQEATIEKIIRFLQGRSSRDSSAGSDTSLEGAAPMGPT
# Chain of ATP-dependent translocase ABCB1 (Homo sapiens) (P08183 whole entry, looked up): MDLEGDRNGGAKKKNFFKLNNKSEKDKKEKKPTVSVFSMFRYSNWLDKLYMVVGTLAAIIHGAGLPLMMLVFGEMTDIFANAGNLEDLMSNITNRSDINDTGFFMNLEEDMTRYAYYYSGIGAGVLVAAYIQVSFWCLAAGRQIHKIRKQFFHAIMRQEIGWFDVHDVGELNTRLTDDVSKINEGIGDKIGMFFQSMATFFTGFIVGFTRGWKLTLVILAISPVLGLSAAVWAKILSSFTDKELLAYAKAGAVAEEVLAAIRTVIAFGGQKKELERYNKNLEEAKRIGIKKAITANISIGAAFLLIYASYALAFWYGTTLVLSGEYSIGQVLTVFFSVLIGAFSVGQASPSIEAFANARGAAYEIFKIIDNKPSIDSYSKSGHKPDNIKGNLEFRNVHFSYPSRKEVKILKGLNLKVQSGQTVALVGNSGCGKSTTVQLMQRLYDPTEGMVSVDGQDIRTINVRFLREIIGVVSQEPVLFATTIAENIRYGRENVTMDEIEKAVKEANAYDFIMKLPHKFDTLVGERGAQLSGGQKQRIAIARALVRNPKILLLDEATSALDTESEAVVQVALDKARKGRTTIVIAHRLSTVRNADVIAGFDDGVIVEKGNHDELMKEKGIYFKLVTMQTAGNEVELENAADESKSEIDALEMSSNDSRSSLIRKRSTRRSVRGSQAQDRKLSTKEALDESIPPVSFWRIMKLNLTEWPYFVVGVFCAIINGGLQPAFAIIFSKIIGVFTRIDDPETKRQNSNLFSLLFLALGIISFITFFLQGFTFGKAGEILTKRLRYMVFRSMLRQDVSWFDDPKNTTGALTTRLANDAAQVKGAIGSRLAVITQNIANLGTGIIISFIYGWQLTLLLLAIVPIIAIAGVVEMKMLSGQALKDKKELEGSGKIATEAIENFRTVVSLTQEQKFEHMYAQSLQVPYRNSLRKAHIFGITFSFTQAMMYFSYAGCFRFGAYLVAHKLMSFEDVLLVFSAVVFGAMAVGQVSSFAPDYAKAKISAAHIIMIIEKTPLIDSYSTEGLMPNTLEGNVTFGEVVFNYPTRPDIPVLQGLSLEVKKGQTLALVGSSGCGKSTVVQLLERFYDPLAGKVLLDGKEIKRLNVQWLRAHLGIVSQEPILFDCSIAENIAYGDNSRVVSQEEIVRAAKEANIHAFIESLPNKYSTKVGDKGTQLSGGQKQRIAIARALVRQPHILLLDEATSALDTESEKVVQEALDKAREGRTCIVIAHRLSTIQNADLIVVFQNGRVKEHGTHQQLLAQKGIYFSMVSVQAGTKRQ
# Chain of Mitogen-activated protein kinase 7 (Homo sapiens) (Q13164 whole entry, looked up, the tested form may be a part): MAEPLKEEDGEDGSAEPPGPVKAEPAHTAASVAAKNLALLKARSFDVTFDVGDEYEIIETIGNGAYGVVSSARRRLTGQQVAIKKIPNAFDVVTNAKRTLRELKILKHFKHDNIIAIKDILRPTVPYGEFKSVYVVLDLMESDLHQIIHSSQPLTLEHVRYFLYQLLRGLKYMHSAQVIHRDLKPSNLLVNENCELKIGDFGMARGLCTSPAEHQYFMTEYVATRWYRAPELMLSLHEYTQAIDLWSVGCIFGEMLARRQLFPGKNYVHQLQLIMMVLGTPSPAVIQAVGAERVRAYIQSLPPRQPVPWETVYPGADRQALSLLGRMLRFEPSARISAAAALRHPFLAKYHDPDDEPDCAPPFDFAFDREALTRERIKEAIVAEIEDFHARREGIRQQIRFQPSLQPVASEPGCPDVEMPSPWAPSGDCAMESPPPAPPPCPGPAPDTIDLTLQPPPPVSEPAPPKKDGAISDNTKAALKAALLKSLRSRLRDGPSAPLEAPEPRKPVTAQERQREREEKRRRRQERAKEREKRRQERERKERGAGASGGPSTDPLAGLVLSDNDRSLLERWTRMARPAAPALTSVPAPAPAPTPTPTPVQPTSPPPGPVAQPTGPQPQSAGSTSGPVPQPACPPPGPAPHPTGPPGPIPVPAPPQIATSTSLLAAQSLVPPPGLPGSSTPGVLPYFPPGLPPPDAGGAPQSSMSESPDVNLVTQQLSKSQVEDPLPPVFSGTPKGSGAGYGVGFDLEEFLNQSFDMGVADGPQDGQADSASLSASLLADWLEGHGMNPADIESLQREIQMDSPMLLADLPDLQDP
# Chain of L-lactate dehydrogenase (Plasmodium falciparum (isolate CDC / Honduras)) (Q27743 whole entry, looked up): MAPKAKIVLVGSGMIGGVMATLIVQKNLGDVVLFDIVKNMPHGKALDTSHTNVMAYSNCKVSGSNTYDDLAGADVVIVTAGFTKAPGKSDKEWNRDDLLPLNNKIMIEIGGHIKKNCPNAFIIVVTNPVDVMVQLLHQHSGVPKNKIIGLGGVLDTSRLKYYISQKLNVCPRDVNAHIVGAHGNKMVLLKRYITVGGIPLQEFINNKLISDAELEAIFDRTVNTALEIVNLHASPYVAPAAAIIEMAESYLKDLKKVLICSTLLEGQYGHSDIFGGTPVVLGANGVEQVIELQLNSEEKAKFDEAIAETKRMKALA
smiles,measurement,setting,value
CN(Cc1cnc2nc(N)nc(N)c2n1)c1ccc(C(=O)NC(CCC(=O)O)C(=O)O)cc1 (stereo not drawn),fluorescence slope change,[1],-5.4% (inactive)
same,growth inhibition,[2],66% (active)
same,inhibition,[3],65% (active)
same,inhibition,[4],-1% (inactive)
same,growth inhibition,[5],91% (active)
same,remaining NAD,[6],10 nM (inactive)
same,luciferase signal,[7],32 AU (inactive)
CC(C)(Oc1ccc(C(=O)c2ccc(Cl)cc2)cc1)C(=O)O,remaining NAD,[6],10 nM (inactive)
Nc1ccc(C(=O)O)c(O)c1 (tested in a mixture with another compound),protection,[8],60% (active)
OCC(S)CS (stereo not drawn),normalised LDH release,[9],0.667
CC[C@@H](C(=O)[C@@H](C)[C@@H](O)[C@H](C)[C@@H]1O[C@@H]([C@@H](CC)C(=O)O)CC[C@@H]1C)[C@H]1OC2(C=C[C@@H](O)[C@]3(CC[C@@](C)([C@H]4CC[C@](O)(CC)[C@H](C)O4)O3)O2)[C@H](C)C[C@@H]1C (stereo partly drawn),EC50,[10],0.1 µM (active)
same,inhibition,[11],40.3%
same,score,[12],0.53
same,rescue above control,[13],-3.48
same,cytochrome c release ratio,[14],1.06
same,inhibition of aggregation,[15],61.1%
same,glutamate uptake change,[16],-41.6%
same,aggregation suppression score,[17],0.25
O=c1ccn([C@@H]2O[C@H](COP(=O)(O)OP(=O)(O)OP(=O)(O)O)[C@@H](O)[C@H]2O)c(=O)[nH]1,inhibition,[11],-7.02%
same,score,[12],1.5
same,rescue above control,[13],2.48
same,cytochrome c release ratio,[14],0.87
same,inhibition of aggregation,[15],60.6%
same,glutamate uptake change,[16],11.8%
same,aggregation suppression score,[17],1.14
CC(=O)OCC(=O)[C@@]1(O)[C@H](C)CC2C3CCC4=CC(=O)C=C[C@]4(C)[C@@]3(F)[C@@H](O)C[C@@]21C (stereo partly drawn),normalised LDH release,[9],0.545
CCCCC[C@H](O)/C=C/[C@H]1[C@H](O)CC(=O)[C@@H]1C/C=C\CCCC(=O)O,fluorescence slope change,[1],51% (active)
Oc1cc2c(cc1O)C(c1ccccc1)CNCC2 (stereo not drawn),luciferase signal,[7],44 AU (inactive)
